Compound activity: PubChem, The Scripps Research Institute Molecular Screening Center
Compounds with a hit are over-represented: about 3.5% of the library has one in this group of screens.
TEAD-YAP inh – TEAD-YAP interaction inhibition. inhibition, % at 9.12 µM. hit rate 1.4% among 640,000. HEK-TIYL cells, TEAD-Gal4/YAP UAS-luciferase luminescence; in the data active = inhibition above about 32%;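 also: 0% = median of test compound wells and 100% = reference inhibitor wells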
FBW7 activator – human FBW7 E3 ligase activation, primary screen. AlphaScreen FBW7–phospho-cyclin E peptide binding, activator screen. hit rate 0.13% among 650,000. Q969H0. normalized activity (activation), % at 26.1 µM. AID 1259310; in the data active = normalized activity above about 1.9%;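 also: purified mutant Fbw7 with reduced substrate affinity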
GPR151 activ – activates the human receptor GPR151 | Q8TDV0 | hit rate 1% among 650,000 | PathHunter beta-arrestin GPR151 cells, luminescence | activation, % at 11.2 µM | AID 1508602; in the data active = activation above about 4.9%;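 also: 0% = median of compound wells and 100% = cells with positive control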
MITF primary – human MITF inhibition, primary screen; AlphaScreen MITF homodimerization, bead proximity signal; AID 1259374; hit rate 0.91% among 650,000; inhibition, % at 2.6 µM; in the data active = inhibition above about 50%;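 also: 0% = vehicle wells with protein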
Target sequence (O75030 whole entry, looked up): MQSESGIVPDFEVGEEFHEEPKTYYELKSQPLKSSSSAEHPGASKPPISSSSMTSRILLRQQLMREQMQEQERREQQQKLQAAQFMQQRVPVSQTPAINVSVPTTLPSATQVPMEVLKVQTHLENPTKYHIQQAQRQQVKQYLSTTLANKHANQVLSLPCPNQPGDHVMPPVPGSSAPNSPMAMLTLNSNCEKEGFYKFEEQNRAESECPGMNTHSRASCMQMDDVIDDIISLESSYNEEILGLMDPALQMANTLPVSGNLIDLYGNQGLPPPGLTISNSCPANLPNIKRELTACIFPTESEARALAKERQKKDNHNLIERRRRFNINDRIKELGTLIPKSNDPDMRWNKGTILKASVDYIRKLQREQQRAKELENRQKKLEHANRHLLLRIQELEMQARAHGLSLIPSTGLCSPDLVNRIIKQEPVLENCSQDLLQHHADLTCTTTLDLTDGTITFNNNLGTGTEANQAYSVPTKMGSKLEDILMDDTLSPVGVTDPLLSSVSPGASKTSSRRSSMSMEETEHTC
* hit, by the source's call.

SMILES	TEAD-YAP inh	FBW7 activator	GPR151 activ	MITF primary
O=C(CSc1nc2ccc(Cl)cc2o1)c1ccc(S(=O)(=O)N2CCCC2)cc1	-1.7	0.0	0.2	3.4
CCc1ccc2oc(-c3cc(NC(=O)c4cccc(C)c4)ccc3O)nc2c1	-8.6	-0.1	0.6	-1.8
COc1cc(OC)cc(-c2cc3nc4c(c(NCc5cccnc5)n3n2)CCC4)c1	44.7*	-0.1	-0.5	-3.8
O=C(COc1cccc(N2C(=O)C3C4C=CC(C5CC45)C3C2=O)c1)c1ccc(Cl)cc1 (configuration not stated)	39.4*	-0.1	1.2	-0.5
Fc1ccc(Nc2ncnc3nc[nH]c23)cc1F	-22.8	0.0	-1.1	6.7
COc1cccc(CNC(=O)C(=O)NCC2CCCN2S(=O)(=O)c2ccc(C)cc2)c1 (configuration not stated)	40.5*	-0.1	3.5	2.5
O=C(CN1CCCCCC1)N/N=C/c1ccc(F)c(Br)c1	-12.5	-0.1	-0.2	32.2
CC(=O)Nc1ccccc1Nc1cc(Nc2ccc3c(c2)CC(=O)N3)ncc1C(F)(F)F	40.6*	0.0	-1.0	7.0
COc1cc(/C=C2\C(=O)ON=C2C)cc(Br)c1O	3.5	0.0	0.1	81.0*
COc1ccc(C(=O)COC(=O)c2ccc(Cl)cc2N)cc1	-2.5	-0.1	-0.3	-3.5
Cc1cccc(NC(=O)c2ccc(CN3CCc4ccccc4C3)cc2)c1	36.4*	-0.2	-0.3	-2.5
COc1ccccc1C(=O)NCCn1cc(SCC(=O)Nc2ccc(Br)cc2)c2ccccc21	5.3	2.0*	-0.3	8.4
CC(C)[C@@H](CO)Nc1ccnc2c(-c3ccoc3)cnn12	-3.3	0.1	0.2	-3.2
Oc1ccc(C=Nc2ccccc2)c(O)c1O	-0.2	-0.3	4.5	84.9*
O=NN(CCc1ccncc1)c1ccc(OCc2ccccc2)cc1	37.7*	-0.1	0.4	1.3
Cc1cccc(-c2nc(C#N)c(NCCN(C)C)o2)c1	-22.6	-0.1	-1.3	-2.0
O=C(NCC1CCOCC1)c1cc(COc2ccc3ncccc3c2)on1	33.0*	-0.1	0.5	-9.7
COc1ccc(-c2c(C)nn3c(NCc4cccnc4)cc(C)nc23)cc1	15.2	0.0	2.7	6.0
N#Cc1c(N2CCOCC2)sc(C(=O)O)c1-c1ccc(Cl)cc1	0.8	0.2	-0.4	-5.8
N#C/C(=C\c1cc(Cl)cc(Cl)c1OCc1ccc(Cl)cc1Cl)c1nn(CCO)c(N)c1C#N	4.6	-0.1	-0.9	1.3
CC(C)n1cnc2c(NCc3nc4ccccc4[nH]3)nc(N3CCN(c4ccccn4)CC3)nc21	71.6*	0.0	1.8	14.5
CCCCNC(=O)/C(=C/c1ccc(OC)cc1)NC(=O)/C=C/c1ccccc1	11.8	0.0	-0.3	3.5
Cc1ccc(S(=O)(=O)N2CC(O)CC2C(=O)O)cc1C (configuration not stated)	1.6	-0.1	1.6	3.2
COc1cc2nc3c4ccccc4n(CC(=O)O)c3nc2cc1OC	-13.6	0.1	-5.6	3.0
COc1ccc(-n2c(=O)[nH]cc(C(=O)Nc3ccc(C(N)=O)cc3)c2=O)cc1OC	-1.8	-0.1	1.8	-13.8
SMILES	TEAD-YAP inh	FBW7 activator	GPR151 activ	MITF primary
Cc1ccoc1C(=O)Nc1ccc2ccccc2c1	40.6*	0.0	-9.1	8.2
CC1C2CC(CC1(C)C)N(C(=O)c1ccc(N3C(=O)CCC3=O)cc1)C2 (configuration not stated)	-3.4	0.0	-0.3	-10.4
O=[N+]([O-])c1cccc(S(=O)(=O)Nc2ccc(-c3cn4ccccc4n3)cc2)c1	-6.0	-0.1	-0.7	11.4
COc1ccc(-c2cncc3ccc(C(=O)NCc4ccncc4)nc23)cc1	76.6*	-0.6	-1.5	13.7
O=C(c1ccc(Cn2c(=S)[nH]c3ccc(Br)cc3c2=O)cc1)N1CCN(Cc2ccc3c(c2)OCO3)CC1	5.6	-0.1	-0.2	-10.9
CCOC(=O)c1[nH]c(C)c(C(=O)Nc2ccccc2)c1C	-13.6	0.0	-0.5	3.4
Cc1n[nH]c(C)c1-c1ccc2cnc(Nc3ccc(-n4cnc(N5CCOCC5)n4)cc3)nc2c1	34.5*	-0.3	0.5	14.7
O=C(Nc1ccc(-c2ncnc3[nH]ccc23)cc1)C1COc2ccccc2O1 (configuration not stated)	51.7*	1.3	-1.0	23.4
CC(=O)N1CN(Cc2cccnc2)Cc2c1sc1c2CCCC1	-3.6	-0.2	-0.3	-4.5
CC(C)(O)C(=O)/C=C/c1cccc([N+](=O)[O-])c1	48.2*	0.3	-1.0	-0.5
COc1ccc(CCNc2ncnc3ccccc23)cc1OC	63.0*	-0.3	2.2	-1.3
CCCCC(=O)Nc1cc(OC)c(OC)cc1C(=O)O	4.6	2.2*	1.3	-1.0
O=C(O)c1ccccc1C(=O)N1CCOCC1	-3.8	0.0	0.6	5.6
CCOc1cccc(C(=O)Nc2ccc3c(c2)OCCO3)c1	57.7*	0.1	-6.1	2.2
CCOC(=O)CN1C(=O)Nc2ccc(Br)cc2C1c1ccccc1 (configuration not stated)	7.4	0.6	0.5	13.7
CC(C)[C@H]1CN(Cc2ccccc2F)CCN1C(=O)c1ccncc1	-10.4	-0.1	0.2	-2.7
Cc1cc(C(=O)Nc2ccc3ccccc3c2)oc1C	-18.1	-0.1	-1.9	9.2
Cc1cccc(-n2cc(-c3cc4ccccc4oc3=O)[nH]c2=S)c1	80.7*	0.1	-1.2	6.3
Cc1sc(NC(=O)CN(C(=O)c2ccccc2)C2CCCCC2)c(C(N)=O)c1C	36.5*	0.1	-0.7	10.5
Cc1ccc(/C=C\C(=O)Nn2c(-c3cccs3)nc3ccccc3c2=O)cc1	11.4	1.2	-0.7	13.8
CCN(CC)c1ccc(/C=N/NC(=O)c2ccc(F)cc2)c(O)c1	72.6*	0.0	-0.7	-5.3
Oc1oc(-c2ccccc2F)nc1C=Nc1cccc(C(F)(F)F)c1	-4.0	-0.2	0.4	15.5
Cn1c(CN2CCN(S(=O)(=O)c3ccc(F)cc3)CC2)nc2ccccc21	-3.5	0.6	-0.3	19.6
O=[N+]([O-])c1cc(CN2CCN(c3ccccc3)CC2)c(O)c2ncccc12	47.7*	-1.0	-0.5	61.3*
COc1ccc(NC(=O)CSc2nc3ccccc3o2)cc1OC	32.6*	0.5	-1.9	0.9
COCCNC(=S)NNC(=O)c1ccc(Cl)cc1Cl	-6.8	-0.1	0.2	-11.6
O=C(N/N=C/c1sc2ccccc2c1O)c1ccc(O)cc1O	47.0*	-0.8	2.8	36.6
Cc1onc(-c2ccccc2)c1C(=O)Nc1cccc([N+](=O)[O-])c1C	4.7	-0.1	0.2	-22.8
CC(C)n1cnc2c(NCc3ccccc3)nc(N3CCN(Cc4ccc5c(c4)OCO5)CC3)nc21	-2.7	-0.1	0.3	0.3
CCNc1nc(Nc2ccc3c(c2)OCO3)c2ncn(C(C)C)c2n1	-45.0	-0.1	-1.4	9.5
